Bst PK mod: modulators of Bacillus stearothermophilus pyruvate kinase | purified pyruvate kinase, luminescence ATP production; ribose 5-phosphate activator present at AC10 | Potency, µM | actives 1.2% (n = 51,000) | AID 361; in the data active = potency below about 11 µM;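 the screen sought inhibitors and activators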;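 note: scaled between full activation by ribose 5 phosphate and full inhibition by luteolin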
Luciferase inh: blocks Photinus pyralis firefly luciferase activity | P08659 | purified firefly luciferase, luminescence, 8 min | Potency, µM (highest dose often 57.1 µM), without a hit: top-dose activity change, negative = inhibition, most hits filed as inhibitors | actives 2.2% (n = 72,000) | AID 411; active = well fitted inhibition curve with a large enough effect; note: nearly all actives have a fitted effect of over 40% in size
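Titration-based qHTS; buffer 50 mM imidazole pH 7.2, 50 mM KCl, 7 mM MgCl2, 10 uM ATP, 0.01% Tween 20, 0.05% BSA; luciferase/luciferin detector mix added after compound; 8 min, ambient; luminescence.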
* = called active by the depositor; i = inactive; u = inconclusive; x = no result shown; [ ] = dose if it differs, or a comment. Most compounds without a hit are left out; they make up all but 2.5% or so of the library. Unless noted, % is set by controls: 0 for no effect and ±100 for the full control effect; potency is the fitted concentration of half-maximal effect.

SMILES | Bst PK mod | Luciferase inh
Cc1ccc(-c2nc3cc(NC(=O)C(C)C)ccc3o2)cc1C | 1.74* | 2µM*
COCc1cc(C)nc(Nc2ccccc2C)c1C#N | >57 | -0.4%
Cc1cc(NCCCn2ccnc2)n2nc(-c3ccc(F)cc3)cc2n1 | u | 12.6µM*
O=C(Nc1ccc2c(c1)OCCO2)c1cccnc1 | >57 | -20.1%
Cc1nn(-c2ccccc2)c2sc(C(=O)OCN3C(=O)c4ccccc4C3=O)cc12 | x | -0.2%
CCC(=O)Nc1cccc(NC(=O)CSc2nnnn2Cc2ccccc2)c1 | >57 | -3.0%
O=S(=O)(/N=C(/Nc1cc(N2CCOCC2)ncn1)c1ccccc1)c1ccccc1 | x | 3.16µM*
O=C(CCN1C(=O)C2C3C=CC(C3)C2C1=O)N1CCN(c2cccc(Cl)c2)CC1 (centres undefined) | >57 | 1.7%
Cc1cc(-c2cccs2)n[nH]1 | x | 0.0%
Cc1cc(NC(=O)c2ccc3c(c2)OCCO3)no1 | 3* | 2µM*
O=C(Cn1cccc1)N1CCc2ccccc21 | >57 | 0.7%
Cc1nnc(SCC(=O)N2c3ccccc3Sc3ccccc32)n1N | >57 | 1.9%
O=C(Nc1ccc2c(c1)OCCO2)NC12CC3CC(CC(C3)C1)C2 | x | 12.6µM*
Cn1c(SCC(=O)N2CCc3ccccc32)nnc1C1CC1 | >57 | -2.1%
COc1ccc(OC)c(NC(=O)c2cc3sccc3n2C)c1 | x | -26.2%
CN(c1ccccc1C(=O)O)S(C)(=O)=O | >57 | 0.1%

Screens deposited in PubChem BioAssay by National Center for Advancing Translational Sciences (NCATS).
